Values joined by “and” are separate entries in the source; they are usually repeats but may differ in a detail not shown here. Identical values can stand only once. The panel holds about 83,000 compounds, 20% with a hit somewhere; the sample as a whole holds those more often.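 Interpretation: 100, growth as untreated; towards 0, rising growth inhibition; 0, no net growth; 0 to -100, cell death. Compounds scoring below 10 were considered active.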 Active and inactive are the calls of the source.

In this assay the test system is MDA-MB-468 breast. Put plainly: NCI-60 one-dose screen, 48 h (100 = growth as untreated, 0 = no growth, -100 = all killed). The following applies: 10 µM unless noted.
As to `Cc1nc2c3c(-c4ccccc4)c(-c4ccccc4)oc3ncn2n1`, the growth is 93.9% (inactive).
With `O=c1c2cccc3c(Nc4ccc(F)cc4)ccc(c32)c2nc3ccccc3n12` the figure was -43.8% (active); with `Cc1cccc2c(=O)c3c(sc12)c(NCCNCCO)nc1ccccc13`, -19.1% (active); with `O=C(Cc1ccccc1)Nc1nnc(NC2CCN(c3nnc(NC(=O)Cc4ccccc4)s3)CC2)s1`, 125% (inactive).
In the case of `CCOC(=O)c1c(Nc2ccccc2)nn2c(-c3ccco3)c(C#N)cnc12`, the growth is 89.4% (inactive).
With `C[C@H]1O[C@@H](O[C@H]2[C@@H](O)C[C@H](O[C@H]3[C@@H](O)C[C@H](O[C@H]4CC[C@]5(C)C6C[C@@H](O)[C@]7(C)[C@@H](C8=CC(=O)OC8)CC[C@]7(O)C6CC[C@@H]5C4)O[C@@H]3C)O[C@@H]2C)C[C@H](O)[C@@H]1O` (stereo partly drawn) the figure was -61.7% (active); with `N#C/C(=C\c1ccc(-c2ccccc2F)o1)c1nc(-c2ccco2)cs1`, -11% (active).
With `Cc1ccc(C(=O)c2ccc(CC(=O)N/N=C/c3ccccc3O)n2C)cc1`, the growth was 81.1% (inactive).
With `O=c1[nH]c2cc(O)ccc2n2cc3c(F)cccc3c12` the figure was 28.7% (inactive); with `O=C(/C=C/c1ccccc1)c1ccc2ccccc2c1`, 47.8% (inactive).
Turning to `Cc1ccccc1CNC(=O)C1CN(c2ccc(Cl)cc2)N(c2ccc(Cl)cc2)C1=O` (stereo not drawn), the growth is 83.2% (inactive).
As to `CN(C)c1ccc(-c2ccc3[nH]c(=O)nc(-c4ccc(F)cc4)c3c2)cn1`, the growth is 1.22% (active).
The value for `CCCCCCCCCCCCCC(=S)NCCCC[C@H](NC(=O)OCc1ccccc1)C(=O)Nc1ccccc1` was 27.1% (inactive).
With `COc1ccccc1-c1nc2ccc3[nH]ncc3c2c2c1CCCC2` the figure was 47.4% (inactive); with `COc1ccc(-c2nn(-c3ccc(NC(=O)Nc4cc(C(F)(F)F)cc(C(F)(F)F)c4)cc3)cc2-c2ccncc2)cc1Cl`, -11.6% (active); with `COc1cc(-c2nc(C(=O)NCC(=O)NO)nn2-c2ccc(Cl)cc2)cc(OC)c1OC`, 112% (inactive).
The value for `CCCCn1c(=O)c(C2CNC(=O)c3ccccc3N2)cc2ccccc21` (stereo not drawn) was 107% (inactive).
Consider `COc1ccc(NC(=O)n2nc(/C=C\c3ccc(O)c(OC)c3)cc2/C=C\c2ccc(O)c(OC)c2)cc1`, for which the growth was 34.7% (inactive).
The value for `COc1cc(-c2nn(-c3cccc(NC(=O)Nc4ccc(Cl)c(Cl)c4)c3)cc2-c2ccncc2)ccc1Cl` was 2.14% (active); that for `C=C(NC(=O)C(=C)NC(=O)c1csc(C2=NC3c4csc(n4)C4NC(=O)c5csc(n5)C(C(C)(O)C(C)O)NC(=O)C5CSC(=N5)C(=CC)NC(=O)C(C(C)O)NC(=O)c5csc(n5)C3(CC2)NC(=O)C(C)NC(=O)C(=C)NC(=O)C(C)NC(=O)C(C(C)CC)NC2C=Cc3c(C(C)O)cc(nc3C2O)C(=O)OC4C)n1)C(N)=O` (stereo not drawn) was -55.6% (active); that for `COc1c(N2CC3CCCN(C(C)=O)C3C2)c(F)cc2c(=O)c(C(=O)N[C@H]3C(O)[C@@H](O)C(CO)O[C@H]3O)cn(C3CC3)c12` (stereo partly drawn) was 98% (inactive).
The value for `N#CC1=C(N)Oc2cc(N)ccc2C1c1cccnc1` (stereo not drawn) was 97.9% (inactive).
With `O=[N+]([O-])c1cc(S(=O)(=O)Oc2ccccc2)ccc1Cl` the figure was -78.1% (active); with `CC(=O)c1nn(-c2ccccc2)c(=Nc2ccccc2)cc1C`, 91.9% (inactive); with `COc1ccc(Nc2nc(N)nc3c2CCN(Cc2ccc(OC)cc2OC)C3=O)cc1`, 95.6% (inactive).
`COc1cc([C@@H]2c3cc4c(cc3[C@H](O)[C@H]3COC(=O)[C@@H]23)OCO4)cc(OC)c1OC`: the growth is -1.25% (active) and -3.58% (active).
For `CN(CCn1sc(=O)n(Cc2ccccc2)c1=O)Cc1ccc2c(Cl)cc(Cl)c(O)c2n1`, the growth is 42.4% (inactive).
The value for `COc1cc(OC)cc(-c2cc(-c3c[nH]c4ccccc34)nc(-c3c[nH]c4ccccc34)c2C#N)c1` was 92.2% (inactive); that for `CS(CCCCN=C=S)=NC(=O)c1c(F)c(F)c(F)c(F)c1F` (stereo not drawn) was 30.1% (inactive); that for `CC1CC=CCC1C1OCC(C)(C)CO1` (stereo not drawn) was 105% (inactive).
`CCN1CCN(CC(=O)Nc2nc3ccc(NCc4ccc(Cl)cc4)cc3s2)CC1`: the growth was 47.8% (inactive).
The value for `COc1ccc(-c2cnnc3c(-c4cccc(C(F)(F)F)c4)cnn23)cc1` was 77.6% (inactive); that for `COc1cc(C2=Nc3c(N)nc(N)nc3NC(c3cccc(Nc4ccnc5cc(C(F)(F)F)ccc45)c3)C2)cc(OC)c1OC` (stereo not drawn) was 68.1% (inactive).

The values are drawn from PubChem BioAssay (NCI).
